Source: PubChem BioAssay (several laboratories)
rCAG binder: molecules binding r(CAG) RNA repeats; r(CAG) RNA repeat, TO-PRO-1 dye displacement fluorescence; 1.3% of 370,000 active; inhibition, % at 3 µM; AID 651821;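 active = inhibition above the plate cutoff, the mean of all test compounds on that plate plus 3 SD, cut at about 35% in these data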;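 note: 0% = DMSO alone and 100% = 100 µM mitoxantrone as full dye displacement; higher means more dye released from RNA so lower well fluorescence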
APOBEC3A inh: inhibitors of human APOBEC3A DNA deaminase | 0.41% of 330,000 active | AID 493011 | P31941 | recombinant A3A, FAM/TAMRA ssDNA deamination fluorescence | inhibition, % at 20 µM;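 active = at least 40% inhibition at 20 µM here, with at most 30% in a related deaminase screen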;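 note: plate controls were A3A with DMSO for no effect and wells lacking A3A enzyme for full effect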
Target sequence (P31941 whole entry, looked up): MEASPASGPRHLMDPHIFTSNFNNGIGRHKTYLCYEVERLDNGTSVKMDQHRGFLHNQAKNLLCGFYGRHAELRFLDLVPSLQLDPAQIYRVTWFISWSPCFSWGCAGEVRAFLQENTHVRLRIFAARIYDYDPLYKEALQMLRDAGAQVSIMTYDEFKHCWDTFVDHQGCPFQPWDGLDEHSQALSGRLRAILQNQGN
ALR inh: human ALR oxidase inhibition via reduced H2O2 | inhibition, % (test concentration not listed) | P55789 | 3.8% of 290,000 active | purified ALR, DTT oxidation, H2O2 HRP-luminol luminescence;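 active = mean replicate inhibition above about 79%, with every replicate also reaching it, limit read from the data; inconclusive = only one of the two criteria met; inactive = mean below limit and not every replicate reaching it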
aDG glyco act: alpha-DG glycosylation activation; Pro5-aDG cells, alpha-DG glycosylation AlphaScreen (IIH6); 0% Pro5, 100% B10-LARGE cell signal; 0.22% of 360,000 active; AID 624168; activation, % at 10 µM;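 active = activation of at least 8% versus controls, or a plate z-score of at least 8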;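 note: Pro5 are CHO cells carrying HIG-tagged alpha-DG that lacks glycosylation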
PHOSPHO1 block: inhibitors of human PHOSPHO1 phosphatase | Q8TCT1 | recombinant PHOSPHO1, absorbance phosphatase assay | inhibition, % at 13.3 µM | 1.1% of 290,000 active; in the data active = inhibition above about 60%
A3G deaminase: APOBEC3G (human) deaminase inhibition; Q9HC16; recombinant A3G, ssDNA deamination FAM/TAMRA fluorescence; inhibition, % at 20 µM; 0.28% of 330,000 active;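 active = inhibition of at least 40% at 20 µM, with no more than 30% in the related APOBEC3A deaminase screen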;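 note: plate controls were DMSO wells with A3G for no effect and wells lacking A3G enzyme for full effect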
Target sequence (Q9HC16 whole entry, looked up): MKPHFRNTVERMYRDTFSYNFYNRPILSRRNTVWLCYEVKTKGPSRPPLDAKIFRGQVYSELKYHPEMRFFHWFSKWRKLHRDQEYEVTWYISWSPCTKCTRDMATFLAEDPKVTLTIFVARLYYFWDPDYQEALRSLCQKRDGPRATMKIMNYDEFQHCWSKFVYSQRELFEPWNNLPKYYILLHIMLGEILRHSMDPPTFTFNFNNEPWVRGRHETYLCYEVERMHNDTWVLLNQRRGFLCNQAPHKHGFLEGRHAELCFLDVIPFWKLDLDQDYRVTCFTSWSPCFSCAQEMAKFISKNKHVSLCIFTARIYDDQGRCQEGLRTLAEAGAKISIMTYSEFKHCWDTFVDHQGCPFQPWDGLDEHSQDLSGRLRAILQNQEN
APOBEC3A confirm: APOBEC3A (human) deaminase inhibition, confirmed; AID 493151; inhibition, % at 20 µM; 63% of 1,400 active; recombinant A3A, ssDNA deaminase UDG fluorescence assay; shares compounds with APOBEC3A inh;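 active = inhibition reaching a set limit, 80% of the first screen's cutoff, at 20 µM in any replicate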;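 note: plate controls were DMSO wells with A3A for no effect and wells lacking A3A enzyme for full effect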
UDG A3A counter: UDG inhibition in APOBEC3A counter-screen | shares compounds with APOBEC3A inh | UDG counterscreen, FAM/TAMRA uracil oligo fluorescence | inhibition, % at 20 µM | 1,000 tested, under 10 active; call rule not given here
rCAG binder conf: r(CAG) RNA repeat binding, confirmation; shares compounds with rCAG binder; TO-PRO-1 dye displacement fluorescence; inhibition, % at 3 µM; 70% of 4,300 active; AID 652065;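 active = inhibition above a per-plate cutoff, the mean inhibition of sample wells plus 3 SD, cut at about 35% in these data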;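 note: loss of TO-PRO-1 fluorescence as compound displaces dye from 1x1 AA loop RNA; 0% = DMSO only wells and 100% = 100 µM mitoxantrone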
DNA CAG counter: counter-screen for rCAG RNA binders: DNA CAG dye complex inhibitors. inhibition, % at 3 µM. 94% of 4,300 active. AID 652068. shares compounds with rCAG binder. d(CAG) DNA oligo TO-PRO-1 dye displacement, fluorescence;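 active = inhibition above its plate's cutoff, the mean test-well inhibition plus 3 SD, cut at about 4.8% in these data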;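 note: 0% = DNA dye mix with DMSO and 100% = 100 µM mitoxantrone; hits displace the dye from DNA and so lower well fluorescence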
An asterisk follows results filed as active; ? = inconclusive; nt = no result given. Hits are enriched below; roughly 5.4% of the tested compounds scored in any of these assays.

SMILES | rCAG binder | APOBEC3A inh | ALR inh | aDG glyco act | PHOSPHO1 block | A3G deaminase | APOBEC3A confirm | UDG A3A counter | rCAG binder conf | DNA CAG counter
CCOC(=O)C1Nc2ccc(C(=O)O)cc2C2C=CCC12 (configuration not stated) | 61.1* | 81.0* | -21.5 | 0.1 | 3.1 | 27.1 | 89.0* | 1.4 | 23.2 | 5.4*
CC(=O)NC(c1ccccc1)c1nc(-c2cncnc2)cs1 (configuration not stated) | 0.3 | nt | nt | -0.4 | nt | nt | nt | nt | nt | nt
C=CCN1C(=O)[C@@H](CC(=O)N2CCCCC2)[C@]2(C(=O)OC)CCCCC=C12 | 4.7 | nt | nt | nt | nt | nt | nt | nt | nt | nt
Cn1cccc2[nH]c(=O)nc1-2 | -4.6 | 77.6* | -0.9 | -0.1 | 21.0 | 10.6 | 20.4 | nt | nt | nt
Cc1ccccc1NC(=O)CSc1ccsc1[N+](=O)[O-] | 15.2 | 48.5* | 24.9 | 0.2 | 1.4 | 18.9 | 42.4* | nt | nt | nt
CN(Cc1ccccc1)C(=O)c1ncn(C)c1C(=O)N(C)Cc1ccccc1 | 1.6 | 60.5* | 2.5 | -0.2 | nt | 13.9 | 66.7* | 4.9 | nt | nt
Cc1cccc(C(=O)Nc2ccc(NC(=O)c3cccc(C)c3)cc2)c1 | 0.7 | nt | nt | 1.7 | nt | nt | nt | nt | nt | nt
CCn1c(C)[n+](Cc2ccccc2)c2ccc(Cl)cc21 | -5.0 | 60.3* | -5.9 | -0.5 | -7.5 | 19.7 | 72.5* | -0.7 | nt | nt
O=C(N=Nc1c(O)[nH]c2c(Cl)cc(Cl)cc12)c1ccccc1O | 6.1 | nt | nt | nt | nt | nt | nt | nt | nt | nt
C[C@H]1CN([C@@H](C)CO)C(=O)CCCn2cc(nn2)CO[C@@H]1CN(C)S(=O)(=O)c1ccc(F)cc1 | -2.2 | nt | nt | nt | nt | nt | nt | nt | nt | nt
CCc1cc(=O)oc2cc(C)c(CN3CCCC3)c(O)c12 | 35.6* | 41.1* | -2.2 | 0.0 | 3.7 | 17.0 | 54.3* | nt | 30.7 | 13.0*
COc1cc(Cl)c(C)cc1NC(=O)CSc1sc2c(O)cc(=O)[nH]c2c1C#N | 48.6* | 69.4* | ? | -0.3 | 15.1 | 26.4 | 18.2* | 0.6 | 55.4* | 30.3*
COc1cc(OC)cc(C(=O)OCC(=O)Nc2cccc(S(=O)(=O)NC3=NCCCCC3)c2)c1 | 1.9 | 88.4* | 0.1 | 0.0 | nt | -1.1 | -4.1 | 2.1 | nt | nt
Cc1nc2ccc(S(=O)(=O)NCC(=O)N(C)Cc3ccccc3F)cc2s1 | -0.2 | nt | nt | nt | nt | nt | nt | nt | nt | nt
COC(=O)C(C)N1C(=O)S/C(=C\c2ccc(-c3ccc(C(=O)O)cc3C)o2)C1=O (configuration not stated) | 43.9* | 51.0* | 97.9* | 0.0 | 52.2 | 12.0 | 62.2* | -2.2 | 33.1 | 7.8*
CC1(c2ccc(Cl)cc2)NC(=O)N(CC(=O)Nc2ccc(N3CCCCC3)cc2)C1=O (configuration not stated) | -0.8 | 44.6* | 8.0 | 0.0 | nt | -5.8 | -6.0 | -2.9 | nt | nt
O=C(O)/C(=C\c1ccc(Cl)c([N+](=O)[O-])c1)c1ccc(S(=O)(=O)N2CCCC2)s1 | 71.0* | 54.8* | 1.1 | 0.4 | nt | 10.2 | 46.9* | 2.1 | 46.9* | 14.8*
CC(C)N1CC=C2C(C#N)=C(N)C(C#N)(C#N)C(c3ccccc3)C2C1 (configuration not stated) | -31.4 | nt | 54.8 | 0.0 | 17.3 | nt | nt | nt | nt | nt
COC(=O)[C@]12C[C@H](CC(=O)N3CCCC3)C(=O)N(Cc3ccc4c(c3)OCO4)C1=C[C@H](COCc1ccccc1)O[C@@H]2C | 0.9 | nt | nt | nt | nt | nt | nt | nt | nt | nt
COc1ccc2c(c1)CCc1sc(NC(=O)c3ccco3)nc1-2 | nt | -4.2 | -36.4 | 0.4 | 42.5 | -6.7 | nt | nt | nt | nt
COc1ccc(CN(C)C(=O)c2ccc(Oc3ccccc3)cc2)cc1F | 1.2 | -2.6 | -3.3 | 0.3 | -46.3 | -7.9 | nt | nt | nt | nt
CC(C)CC1O[C@@H](C)[C@@H]2CN3CCc4c([nH]c5ccccc45)[C@@H]3C[C@@H]2N1C (some centres not stated) | 0.9 | nt | nt | nt | nt | nt | nt | nt | nt | nt
CC(C)C1Nc2ccc(C(=O)O)cc2C2C=CCC21 (configuration not stated) | 55.8* | 40.2* | -8.6 | 0.4 | 9.5 | 27.9 | 41.9* | 6.3 | 28.6 | 7.3*
